Source: PubChem BioAssay AID2058 (Sanford-Burnham Center for Chemical Genomics, 2009)
Out of some 290,000 compounds screened, about 150 (0.052%) were called active.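 Rule for the calls: active = inhibition of at least 50% with at least 30 cells and total cytoplasm GFP at most 10,000,000; inconclusive = under 30 cells or total GFP of 10,000,000 plus; inactive = the rest.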 The full list was thinned out, with actives kept by preference. Entries with a potency or affinity are not part of this list.

Biological target: G-protein coupled receptor 35 (Homo sapiens) (UniProt Q9HC97)
Test: GPR35 antagonists blocking zaprinast-driven arrestin recruitment, primary screen, imaging, U2OS, beta-arrestin-GFP, zaprinast agonist (AID 2058)
Conditions: U2OS GPR35 beta-arrestin-GFP translocation imaging, zaprinast antagonism; at 10 µM; stronger effect = higher value

Sequence of G-protein coupled receptor 35 (Homo sapiens) (Q9HC97 whole entry, looked up): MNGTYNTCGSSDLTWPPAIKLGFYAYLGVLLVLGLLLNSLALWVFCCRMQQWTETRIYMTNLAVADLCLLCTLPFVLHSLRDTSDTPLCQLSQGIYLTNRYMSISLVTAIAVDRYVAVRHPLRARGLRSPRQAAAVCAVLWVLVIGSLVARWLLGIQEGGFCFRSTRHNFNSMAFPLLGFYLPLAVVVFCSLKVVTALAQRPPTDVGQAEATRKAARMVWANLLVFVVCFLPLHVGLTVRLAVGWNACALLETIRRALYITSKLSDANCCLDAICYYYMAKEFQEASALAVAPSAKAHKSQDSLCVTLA

inhibition, inactive:
CCCS(=O)(=O)c1c(S(=O)(=O)CCC)c2c3ccccc3ccn2c1C(N)=O -10.5%
CCC(NC(=S)NC1CCCCC1)c1ccccc1 (stereo not given) -4.4%
N/C(=N\OC(=O)COc1ccccc1)c1ccncc1 -1.4%
O=C(CCN1C(=O)/C(=C/c2ccc3c(c2)OCO3)SC1=S)Nc1cccc(C(=O)O)c1 -7.5%
O=C(CSc1nc2cc(Cl)ccc2c(=O)n1Cc1ccco1)Nc1ccc(S(=O)(=O)N2CCOCC2)cc1 -2.6%
CNC(=O)/C=C1\NC(C)(C)Cc2c1ccc1ccccc21 7.2%
O=C(CCS(=O)(=O)c1ccc(Br)cc1)NCCc1ccccc1 -8.4%
CCOC(=O)CC1C(=O)NCCN1c1nc2ccc(C)cn2c(=O)c1/C=C1\SC(=S)N(C(C)CC)C1=O (stereo not given) 43.7%
CCC(=O)Nc1ccc(C(=O)NNC(=O)c2ccc(C)cc2)cc1 9.3%
O=C(CCN1C(=O)S/C(=C/c2ccccc2)C1=O)Nc1ccc(C(=O)O)c(O)c1 13.4%
Cc1ccc(-c2cc(-c3ccco3)c3c(N)c(C(=O)NN)oc3n2)cc1 -7.6%
Cc1ccc(C2C3CSCC=C3C(C#N)=C(N)C2(C#N)C#N)cc1 (stereo not given) 1.6%
Cc1ccc(S(=O)(=O)N[C@@H](Cc2ccccc2)C(=O)N2CCC(C(=O)N[C@@H](CC(C)C)C(=O)O)CC2)cc1 1%
C=CCCCCCCCCc1nc(SCC(C)=O)n[nH]1 18.4%
CCOCCCNC(=O)C(c1ccc(Cl)cc1)N1CCN(c2ccccc2)CC1 (stereo not given) 5.9%
COc1ccc2cc3cc(C(=O)N4CCN(c5ccccc5)CC4)oc3nc2c1 6%
Cc1oc(=O)c(NC(=O)c2cccc(Cl)c2)cc1C(=O)c1ccccc1 -3%
Cn1c(=O)[nH]c(=O)c2c1nc(Sc1nc3ccccc3s1)n2Cc1ccccc1 13.4%
COc1cccc(OC)c1OCc1cc(C2C3CCCC=C3C(C#N)=C(N)C2(C#N)C#N)c(C)cc1C (stereo not given) 7%
COc1cccc(/C=C2/SC(=S)N(CCCC(=O)Nc3ccc(O)cc3)C2=O)c1 24%
COc1ccccc1N1CCN(S(=O)(=O)c2ccc(Cl)s2)CC1 -2.5%
C[N+]1=C(/C=C/Nc2ccccc2Cl)C(C)(C)c2ccccc21 6.8%
O=C(CCCN1C(=O)/C(=C/c2ccccc2)SC1=S)Nc1cccc(O)c1 -8.3%
COC(=O)c1sc(N2C(=O)C(O)=C(C(=O)c3ccc(C)o3)C2c2ccc([N+](=O)[O-])cc2)nc1C (stereo not given) -3.4%
COc1ccc(C(=O)/C=C/C(=O)N(CC(=O)NC2CCCCC2)Cc2ccccc2)c(O)c1 -0.1%
CCc1ccc(/C=C2/SC(=S)N(CCC(=O)Nc3ccc(C(=O)O)cc3)C2=O)cc1 -13.9%
CC(O)CSc1nc2c(c(=O)n(C)c(=O)n2C)n1CCCc1ccccc1 (stereo not given) 18.8%
CC(=O)c1cccc(NC(=O)/C(=C\c2ccco2)NC(=O)c2ccco2)c1 -5.7%
FC(F)(F)c1ccccc1N/N=C/c1cccnc1 -3.9%
COC(=O)Cn1c(C)c(/C=C/c2cc[n+](C)cc2)c2ccccc21 17.9%
Cc1ccc(Cn2ncc(Cl)c(Cl)c2=O)cc1 33.1%
CCN1CCN(C(=O)c2ccccc2NC(=O)c2ccc(Cl)cc2)CC1 1%
N#Cc1cccc(NC(=O)NCCc2c[nH]c3ccccc23)c1 -5.4%
CCCN1C=CC(=C/C=C(\C#N)C(=O)OCC)C=C1 7.2%
Cc1ccc(NC(=O)C2C(c3ccccc3)C=CC(c3ccccc3)C2C(=O)O)cc1 (stereo not given) -4.3%
CC1=C(C(=O)Nc2ccc(Cl)cc2C(=O)N2CCC(C(N)=O)CC2)SCCO1 16.5%
N#CC(C#N)=C1C=C2C=C(N3CCOCC3)CCC2CC1 (stereo not given) 1.7%
O=C(Nc1ccc(S(=O)(=O)Nc2ccccc2)cc1)c1ccc(CN2CCOCC2)cc1 -0.3%
Cc1ccc(C)c2c1[nH]c1ccccc12 15.5%
CCOC(=O)N1CC=C2C(C#N)=C(N)C(C#N)(C#N)[C@H](c3cccs3)C2C1 (stereo not given in full) 12.4%
O=S(=O)(NN1CCOCC1)c1cc(Cl)cc(Cl)c1O -8.3%
COc1ccc(-c2nc(-c3cccc(C)c3)nc(Cl)c2C#N)cc1 13.1%
COc1ccccc1N=Nc1ccc(N)c(C)c1 5.6%
N#CC1=C(N)C(C#N)(C#N)C(c2cccnc2)C2CN(C(=O)OCc3ccccc3)CC=C12 (stereo not given) 8.1%
Cc1ccc(OCCC(=O)NCCc2ccc(S(N)(=O)=O)cc2)cc1 21.9%
CCCCOC(=O)c1ccc(NC(=O)c2cc(Cl)c(Cl)cc2C(=O)O)cc1 -5.9%
O=C(NC1CCCc2ccccc21)c1cn2ccccc2n1 (stereo not given) 13.2%
CC(C)(C)[C@H]1C=C(C(=O)NCc2nc3ccccc3[nH]2)O[C@@H](OCc2ccc(CO)cc2)C1 9.8%
C=CCC(O)(CC=C)CNC(=O)C1CCC(=O)N(CCCc2ccccc2)C1 (stereo not given) 1.6%
O=S(=O)(Nc1nc2ccccc2nc1Cl)c1ccc(Cl)cc1 -9.2%
CCCCc1nc(SCC(=O)Nc2cccc(Cl)c2)n[nH]1 -17%
Cc1c(C(=O)Nc2ccc(Cc3ccncc3)cc2)cccc1[N+](=O)[O-] -1.8%
Cc1ccc(/C=C2/SC(=S)N(CCC(=O)N3CCN(c4ccccc4)CC3)C2=O)cc1 -11.1%
CCCc1c(O)nc(SCC(=O)NCc2ccco2)[nH]c1=O -14.7%
CCSC1=NSC2=NC(=O)/C(=C\c3coc4ccccc4c3=O)C(=N)N12 36.4%
O=C(COc1ccc(Cl)cc1Cl)NCCSc1ccc(Cl)cc1 -14.2%
CCCCOC(=O)c1ccc(NC(=O)c2ccccc2OC)cc1 12.9%
CC(C(=O)NCc1ccco1)n1nc(-c2ccccc2)c2cc(Cl)ccc21 (stereo not given) 7.1%
COc1cc(/C=N/NC(=O)CC2(C)OCCCO2)ccc1OCc1ccccc1 -7.2%
Cc1nc(N2CCCCC2)c2c(C)c(C(=O)Nc3cccc(C(F)(F)F)c3)sc2n1 14.1%
O=C(Nc1nc(-c2cccc([N+](=O)[O-])c2)cs1)C(c1ccccc1)c1ccccc1 0.8%
CC(NC(=O)CN1CCCC1)C12CC3CC(CC(C3)C1)C2 (stereo not given) 1.4%
COc1ccccc1/C=C/C(=C1/C(=O)N(c2ccccc2)N=C1C)c1ccc(C)cc1 -2%
COc1cc(/C=C(\C#N)c2nc3ccc(C)cc3[nH]2)c([N+](=O)[O-])cc1OC 2.2%
COc1cccc(CN2CCN(Cc3cccc4nonc34)CC2CCO)c1 (stereo not given) 8.1%
CS(=O)(=O)c1ccc(NCCc2ccc(S(N)(=O)=O)cc2)c([N+](=O)[O-])c1 -3.1%
COc1ccc(/C=C2\SC(=S)N(CCCC(=O)Nc3ccc(C(=O)O)cc3)C2=O)cc1OC 30%
CCOC(=O)C1=C(Cc2ccc(C)cc2)C(=O)c2ccccc2C1=O 5%
CCOc1ccc(C2C(C(=O)c3ccc(C)o3)=C(O)C(=O)N2c2nc(C)c(C(=O)OC)s2)cc1 (stereo not given) 5.8%
COc1ccc2c(c1)c(/C=C/c1cc[n+](C)cc1)cn2C 48.7%
CC(=O)Nc1ccc(C(=O)/C=C/c2ccco2)cc1 -4.1%
Cc1cc(SCC(=O)N/N=C/c2ccc(C(=O)O)cc2)nc2ccccc12 1.1%
CN1CC=C2C(C#N)=C(N)C(C#N)(C#N)[C@H](c3cccs3)[C@H]2C1 39.8%
N#CC1=C(N)C(C#N)(C#N)[C@H](c2ccoc2)[C@H]2CN(Cc3ccccc3)CC=C12 9.6%
COc1ccc(-n2c(C)nnc2SCC(=O)N2CCOCC2)cc1 -0.9%
O=C(COC(=O)Cc1ccsc1)Nc1ccc(Cl)c(S(=O)(=O)N2CCOCC2)c1 23.9%
Cn1c(=O)cc(OCC(=O)NCCc2ccc(Cl)cc2)c2ccccc21 13.1%
CCc1cccc2c(C(=O)C(F)(F)F)cn(CC(=O)N3CCOCC3)c12 7.2%
Cc1cc(/C=C(\C#N)c2nc3ccccc3[nH]2)c(C)n1C -1.1%
CN1CCc2c(sc3nc(NN)n(Cc4ccccc4)c(=O)c23)C1 12.8%
COc1ccc2c(c1)NC(c1cc(Cl)cc(Cl)c1O)c1cccn1-2 (stereo not given) 12.6%
O=C(NCc1nnc(SCc2ccccc2)n1-c1ccccc1)C12CC3CC(CC(C3)C1)C2 -5.7%
CCC1(C)Cc2ccccc2-c2[nH][nH]c(=O)c21 (stereo not given) -5.1%
CCn1c(CNC(=O)c2ccc(Cl)cc2)nnc1SCC(=O)N1CCOCC1 -15.6%
CC1=CC(=O)c2ccccc2C1=O 10.8%

inhibition, active:
O=S(=O)(Nc1cc2nc3ccccc3nc2n1Cc1ccccc1)c1ccc(Cl)cc1 85.4%
CN1CC=C2C(C#N)=C(N)C(C#N)(C#N)C(Cc3ccccc3)C2C1 (stereo not given) 53.4%
COC(=O)c1cc(NC(=O)c2cccc(Cl)c2)c(=O)oc1/C=C/Nc1cc(C)cc(C)c1 93.3%
CCN1CC=C2C(C#N)=C(N)C(C#N)(C#N)C(CCc3ccccc3)C2C1 (stereo not given) 90.4%
CSc1nc(Cl)c(C#N)c(-c2ccc(C)cc2)n1 61.8%
